Data taken from PubChem BioAssay AID778 (Sanford-Burnham Center for Chemical Genomics, 2007).
Hit rate of the full screen: of about 96,000 compounds, about 20,000 (21%) were called active. A selection follows. Unmarked numbers belong to inactive results.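 Rule for the calls: active = CYP2C19 inhibition above a set limit at 5 µM in the primary screen (cut at about 50% in these data); inactive = the rest.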

Biological target: Cytochrome P450 2C19 (Homo sapiens) (UniProt P33261)
Assay: blockers of cytochrome P450 2C19 activity – biochemical, luminescence, ADME assay, primary screen (AID 778);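 note: plate controls were negative control wells for no effect and 2.5 mM tranylcypromine positive control for full effect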
Conditions: CYP2C19 Supersomes, luciferin-H EGE luminescence, 30 min; at 5 µM; active compounds read high

Sequence of Cytochrome P450 2C19 (Homo sapiens) (P33261 whole entry, looked up): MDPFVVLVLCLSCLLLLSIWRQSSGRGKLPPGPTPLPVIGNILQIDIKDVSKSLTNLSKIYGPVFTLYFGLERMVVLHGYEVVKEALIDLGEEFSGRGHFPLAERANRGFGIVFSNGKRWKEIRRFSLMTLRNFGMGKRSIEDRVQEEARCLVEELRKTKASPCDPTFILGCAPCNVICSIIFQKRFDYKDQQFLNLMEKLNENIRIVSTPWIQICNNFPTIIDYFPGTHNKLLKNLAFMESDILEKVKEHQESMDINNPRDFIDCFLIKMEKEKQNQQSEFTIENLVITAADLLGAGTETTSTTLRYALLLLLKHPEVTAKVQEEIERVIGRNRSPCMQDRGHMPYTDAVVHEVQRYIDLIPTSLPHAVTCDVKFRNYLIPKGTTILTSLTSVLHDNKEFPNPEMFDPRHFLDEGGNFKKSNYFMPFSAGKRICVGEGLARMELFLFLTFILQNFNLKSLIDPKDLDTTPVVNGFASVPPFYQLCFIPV

| Structure (SMILES) | inhibition |
| --- | --- |
| CCNCc1cc2cc(C)ccc2[nH]c1=O | 28.2% |
| Cc1cccc(C)c1NC1=NC(=S)N(c2ccc(N(C)C)cc2)C1(C)C | -1% |
| COc1ccc2nc(NC(=O)c3ccc(Br)s3)sc2c1 | 6.2% |
| COc1ccc(NS(=O)(=O)c2ccc(NC(=O)C(C)(C(F)(F)F)C(F)(F)F)cc2)nn1 | -7.1% |
| CC(=O)Nc1ccc(S(=O)(=O)Nc2nc3n(n2)C(c2ccccc2)CC(=O)N3)cc1 (configuration not stated) | -6% |
| O=C(NCc1ccco1)C1CCCN(S(=O)(=O)c2ccccc2)C1 (configuration not stated) | 40.8% |
| CCOn1c(SC(C)C)nc2ccccc2c1=O | -0.2% |
| Nc1ccccc1SCc1cc([N+](=O)[O-])cc2c1OCOC2 | 19.4% |
| CCOC(=O)C1=C(C)NC(C)=C(C(=O)OCC)C1c1ccccn1 | 50.3% (active) |
| CC1=C(C(=O)Nc2ccccc2)C(c2cccs2)C(C#N)=C(SCC#N)N1 (configuration not stated) | 88.8% (active) |
| O=C(c1ccc(Cl)cc1)c1cnc(Nc2ccccc2)s1 | -10.7% |
| CC1(C)Oc2ccc3ccc(=O)oc3c2/C(=C/NCCO)C1=O | -7.3% |
| COc1ccc(Cl)cc1C(=O)NCC#N | -3.6% |
| Cc1cc(C(=O)N2CCN(c3ccccn3)CC2)c(C)o1 | 56.8% (active) |
| O=C(Nc1cccc(NC(=O)N2CCN(c3ccccc3)CC2)c1)N1CCN(c2ccccc2)CC1 | 72% (active) |
| CN(C)S(=O)(=O)c1ccc(NC(=O)COC(=O)c2n[nH]c3ccccc23)cc1 | -17.2% |
| COc1ccc(-c2oc(/N=C/N3CCCC3)c(C#N)c2-c2ccc(OC)cc2)cc1 | 59.3% (active) |
| CC(c1ccco1)N(C(=O)c1ccc(S(=O)(=O)N2CCCCC2)cc1)c1ccccn1 (configuration not stated) | 59.1% (active) |
| Cc1ccc(N2C(=O)S/C(=C/c3cn(C)c4ccccc34)C2=O)cc1 | -7.8% |
| COCc1cc(C)nc(Nc2cc(C)ccc2C)c1C#N | 19.8% |
| CC(=O)N1CCN(C(=O)c2cccc(S(=O)(=O)Nc3ccc(C)cc3)c2)CC1 | 11.6% |

| Structure (SMILES) | inhibition |
| --- | --- |
| CCCc1cc(=O)n2[nH]c(SCc3ccccc3)nc2n1 | 1.2% |
| COc1ccc(/C=C(/NC(=O)c2ccc(C)cc2)c2nc3ccccc3[nH]2)cc1OC | 35.6% |
| COC(=O)c1sc(=S)n(-c2ccccc2)c1N | 17.4% |
| O=c1ccc2cc(S(=O)(=O)N3CCN(c4ccccc4)CC3)ccc2o1 | 1.3% |
| Cn1c2c(c(=O)n(C)c1=O)[C@@H]1c3c(ccc4ccccc34)OC[C@@H]1CO2 | 33.8% |
| COc1ccc(NC(=O)Cn2c(=O)n(Cc3ccco3)c(=O)c3ccccc32)cc1 | 15.9% |
| O=C(NCc1ccco1)c1cccn2c(=O)c3c4c(sc3nc12)CCCC4 | 45.2% |
| COc1ccc(CN2CN(C(C)C)CSC2=S)cc1 | 8.5% |
| CCCCNC(=O)c1ccccc1NC(=O)c1ccccc1N(C)S(C)(=O)=O | 14.4% |
| Cc1[nH]n(-c2cccc(Cl)c2)c(=O)c1-c1ccc(Cl)cc1 | -13.5% |
| COC(=O)[C@H](Cc1ccccc1)NC(=O)N1CC(C)OC(C)C1 (some centres not stated) | 8.3% |
| Cc1cc2cc(CN(Cc3cccs3)Cc3nnnn3CC3CCCO3)c(=O)[nH]c2cc1C (configuration not stated) | 34.3% |
| CCN(CC)C(=O)N1CCN(C(=O)c2ccc(C)cn2)CC1 | 4.3% |
| O=C(Cn1nnc(-c2ccc3c(c2)OCO3)n1)NCc1ccco1 | 0.8% |
| CC(Oc1ccc(Cl)cc1Cl)C(=O)/C=C/N(C)C (configuration not stated) | 60.1% (active) |
| COc1cccc(NC(=O)C2c3cc(OC)c(OC)cc3C(=O)N(C)C2c2cccnc2)c1 (configuration not stated) | 50.1% (active) |
| CN(C)CC(O)COc1ccc(C(C)(C)c2ccc(OCC(O)CN(C)C)cc2)cc1 (configuration not stated) | -7.2% |
| Cc1ccc(C(=O)Nc2ccccc2C(=O)NC2CCCCC2)cc1S(=O)(=O)N1CCOCC1 | 21.5% |
| CCCC(=O)C1CCN(Cc2ccccc2)CC1 | 30.5% |
| COc1ccc(S(=O)(=O)N(CCCN2CCCC2=O)Cc2cc3c(C)ccc(C)c3[nH]c2=O)cc1 | 38.4% |
| O=S(=O)(N1CCOCC1)N1CCN(c2ccccc2F)CC1 | 61.1% (active) |

| Structure (SMILES) | inhibition |
| --- | --- |
| COC(=O)c1cc(NC(=O)CC2C(=O)NCCN2C(=O)c2ccc(F)cc2)cc(C(=O)OC)c1 (configuration not stated) | 8.6% |
| O=C(c1ccco1)N1CCN(C(=O)C2CC(c3ccc(F)cc3)=NO2)CC1 (configuration not stated) | 5.3% |
| COc1ccc(CC(=O)c2ccc(O)cc2O)cc1OC | 88% (active) |
| CNC(=O)c1ccc2nc(NC(C)=O)sc2c1 | 2.4% |
| Cc1cccc(NC(=O)N(Cc2cc3cc(C)cc(C)c3[nH]c2=O)CC2COCCO2)c1 (configuration not stated) | 76.8% (active) |
| CCC(c1nnnn1C1CCCC1)N1CCN(C(=O)c2ccco2)CC1 (configuration not stated) | 61.3% (active) |
| CC(C)c1cc(C(N)=O)c(NC(=O)c2cccc(COc3ccc(Br)cc3)c2)s1 | 5.8% |
| Oc1ccc(/C=N/NC2=NCCCCC2)c(O)c1 | 13.9% |
| Cc1cc(NC(=O)CS(=O)(=O)c2cn(C)c3ccccc23)no1 | 27.3% |
| O=S(=O)(N1CCCCC1)N1CCNCC1 | -28.7% |
| O=c1c2ccccc2oc2nc3n(c(=O)c12)CCCS3 | 0.7% |
| O=C(CN1C(=O)C2C3C=CC(C3)C2C1=O)Nc1nc(-c2ccccn2)cs1 (configuration not stated) | -13.1% |
| O=[N+]([O-])c1ccc(Oc2ccc(F)cc2Br)c2ccncc12 | 31% |
| COC(=O)c1c(C)c(C)nc(N)c1C#N | -7.3% |
| O=C(Nc1ccccc1)c1ccc2c(c1)OCO2 | 81.4% (active) |
| Cc1cc(C(=O)COC(=O)c2cccs2)c(C)n1-c1c(C)n(C)n(-c2ccccc2)c1=O | -0.8% |
| Cc1nc2cc(NC(=O)NCc3ccccc3)ccc2o1 | -8.7% |
| Cc1cccc(NC(=O)c2ccccc2NC(=O)C(C)(C)C)n1 | 30.7% |
| CCCCC(CC)C(=O)Nc1ccc(Cl)cn1 (configuration not stated) | 7.2% |
| COc1ccc(-c2noc(-c3cccc(OC)c3OC)n2)cc1OC | 22.7% |
